The values below come from PubChem BioAssay AID2314 (National Center for Advancing Translational Sciences (NCATS), 2010).

The campaign covered roughly 300,000 compounds. About 37,000 (12%) were called active. The entries come from a sample that favours actives as a whole. A number with no mark means an inactive call. No stated cut-off is given here; in the data, active means max response mostly above about 13% (no sharp cut-off); inactive means mostly below about 14%.

This test can be described thus: Cycloheximide Counterscreen for Small Molecule Inhibitors of Shiga Toxin. Further: read at 38.3 µM for the half of the compounds with a filed dose; 0% is about no effect. The following applies: cell reporter, cycloheximide protein synthesis inhibition counterscreen; stronger effect = higher value. (A counterscreen serves to expose hits that act by an unwanted route or on another target.)
For the compound `O=C(Nc1ccc(CSc2ccccc2)cc1)c1ccc(CN2CCOCC2)cc1`, the max response was -1.82%.
The value for `O=C(NCN1CCN(CCO)CC1)c1cnccn1` was -4.08%.
Next, `CN(c1ccc(O)cc1)c1nc(-c2cccnc2)cs1`: 56.1% (active); `COc1ccc2c(c1OC)C(=O)OC2Nc1nc(-c2ccccc2)cs1` (stereo not drawn): 38.5% (active).
For `CCN(C(=O)CN1C(=O)/C(=C/c2ccc(F)cc2)SC1=S)C1CCS(=O)(=O)C1` (stereo not drawn), the max response is -13.6%.
Next, `COc1cccc(Nc2nc(N)c([N+](=O)[O-])c(NCc3ccco3)n2)c1`: 19.4% (active).
The value for `COc1cc(C(=O)N/C(=C\c2cn(C)c3ccccc23)C(=O)N2CCOCC2)cc(OC)c1OC` was -5.05%.
The value for `CCCCCOc1ccc(/C=C/C(=O)NCCc2nc3ccccc3[nH]2)cc1OC` was 1.2%; that for `O=C(CSc1nc(-c2ccccc2)cs1)Nc1cccc([N+](=O)[O-])c1` was 39.4% (active); that for `CCN1CC(CN(C)Cc2nc(-c3ccc(Cl)cc3)no2)CC1=O` (stereo not drawn) was 6.16%.
Take `COc1ccc(-c2[nH]ncc2CN(C)Cc2c(C)n[nH]c2C)c(OC)c1`: the max response is -6.81%.
Regarding `CNc1[nH]ncc1[N+](=O)[O-]`, the max response was 40.2% (active).
The value for `Cc1ccc(NC(=O)CCN2C(=O)c3ccccc3C2=O)cc1C` was -2.39%.
Next, `CN(C)Cc1c(C(=O)N/N=C/c2ccccc2OCc2ccc(F)cc2)nnn1-c1nonc1N`: -5.05%; `Cc1[nH]n(-c2ccccc2)c(=O)c1/C=N/NC(=O)c1ccoc1C`: 55% (active); `Cc1nonc1C1CCCN1C(=O)c1cc(COc2cccc(C(F)(F)F)c2)on1` (stereo not drawn): 27.6% (active).
As to `CC(C)c1ccc(S(=O)(=O)N2CCN(C(=O)c3ccc(N4CCCC4)c([N+](=O)[O-])c3)CC2)cc1`, the max response was 21.7%.
For the compound `COc1ccc(-c2csc(N3CCN(Cc4ccc5c(c4)OCO5)CC3)n2)cc1`, the max response is -4.44%.
The value for `COc1ccc2[nH]c(=O)c(C3c4cc(OC)c(OC)cc4CCN3C(=O)c3ccco3)cc2c1` (stereo not drawn) was -3.91%.
Next, `CCOc1ccccc1/C=N/NC(=O)CNC(=O)COc1ccccc1`: 8.7%; `COC(=O)c1ccccc1NC(=O)CSc1nc2c(c(=O)[nH]1)CCC2`: -0.834%.
With `Cc1ccc(Oc2nc(-c3ccccn3)nc3ccccc23)cc1`, the max response is 25% (active).
Next, `COc1cccc(NC(=O)c2nn(C34CC5CC(CC(C5)C3)C4)cc2[N+](=O)[O-])c1`: 13.1%; `O=S(=O)(NCC1CC1)c1ccc(F)c(Cl)c1`: 0.9%.
Next, `COc1cccc(CNc2nc(C(F)(F)F)nc3ccccc23)c1`: -1.53%; `COc1ccc(S(=O)(=O)N2CCN(c3ccc(F)cc3)CC2)cc1-c1noc(C)n1`: 10.5%; `COC(=O)c1[nH]c2ccc(Br)cc2c1NC(=O)Oc1ccccc1`: 47% (active).
The value for `O=c1c(-c2ccccc2)coc2c(CN3CCOCC3)c(O)ccc12` was 5.61%.
`C/C(=N/NS(=O)(=O)c1ccccc1)c1ccc(NC(=O)C(F)(F)F)cc1`: the max response was 1.13%.
Next, `CCc1ccc(NC(=O)CCNS(=O)(=O)c2cccs2)cc1`: 21.6% (active); `Cc1cc(OCCCC(=O)NCCN2C(=O)S/C(=C\c3cccnc3)C2=O)ccc1Cl`: -1.74%.
Next, `C/C(=N\NC(=O)NC1CCCCC1)c1ccc(OC(F)F)cc1OC(F)F`: 9.08%; `COCc1ccc(C(=O)N2CCc3c([nH]c4ccccc34)C2c2ccccn2)s1` (stereo not drawn): -4.02%.
On to `COC(=O)c1ccc(Sc2ccc(F)cc2)c(N)c1`, for which the max response was 24.1% (active).
The value for `Cc1ccc2nc(SCC(=O)NC3CCCC3)[nH]c2c1` was -3.78%; that for `COc1ccc(NC(=O)CNC(=O)Cn2ccc3ccccc3c2=O)c(OC)c1` was -1.76%.
As to `Cn1c(SCC(=O)c2cccs2)nnc1-c1ccco1`, the max response was 29.8% (active).
The value for `Cc1ccc(C)c(-n2c(SCC(=O)O)nc3sc4c(c3c2=O)CCCC4)c1` was -4.29%; that for `CC1CCC(NS(=O)(=O)c2ccc3c(c2)CC(=O)N3)CC1` (stereo not drawn) was 8.83%.
`CCC(=O)N1CCN(c2ccccc2NC(=O)COc2cccc(C)c2C)CC1`: the max response is -0.942%.
The value for `C=CCn1c(SCc2cccc(F)c2)nc2cc(C(=O)N3CCC(C(N)=O)CC3)ccc2c1=O` was -5.75%; that for `CN(C)CCOCCOc1ccc(Cl)c2ccccc12` was -1.16%.
Turning to `Cc1ccc(NC(=O)CSCC(=O)NC2CCCCC2)cc1`, the max response is 1.06%.
Next, `CC(C)(C)OC(=O)NC(Cc1ccccc1)C(=O)NC(CSC1CCCCO1)C(=O)NN` (stereo not drawn): -1.92%.
The value for `COc1ccc(C)cc1NC(=O)CN(C)S(=O)(=O)c1ccc2c(c1)n(C)c(=O)c(=O)n2C` was 0.886%; that for `O=C(Nc1c(-c2ccccc2)nc2c(Br)cc(Br)cn12)c1ccco1` was 14.7%; that for `CN(C(=O)CCn1c(=S)oc2ccccc21)C1CCCCC1` was 3.76%.
The value for `FC(F)(F)c1cccc(-c2cc3ccccc3nc2N2CCCC2)c1` was 3.78%; that for `Cc1cc(CNC(=O)C2CCC(=O)N(CCc3ccc(Cl)cc3)C2)no1` (stereo not drawn) was 0.258%; that for `CC1CCCCC1NC(=O)CCS(=O)(=O)c1ccc2c(c1)NC(=O)CO2` (stereo not drawn) was -2.74%.
In the case of `CN(CCC1CCOCC1)Cc1cn[nH]c1-c1ccc(-c2ccccc2)cc1`, the max response is 19% (active).
Regarding `C=CCSc1nc(N)cc(=O)[nH]1`, the max response was 13.9%.
For the compound `N#Cc1c2c(c(N3CCN(CCO)CC3)n3c1nc1ccccc13)CCCC2`, the max response was -2.13%.
Consider `O=C(CN1CCN(S(=O)(=O)c2cc(Cl)ccc2Cl)CC1)c1ccc(O)c(O)c1`, for which the max response was 6.66%.
The value for `COc1ccc(OCc2cc(C(=O)N3CCCC3)no2)c2ccccc12` was 65.1% (active); that for `CCCCNC(=O)N1CCCC(N(C)CCc2ccc(OC)c(OC)c2)C1` (stereo not drawn) was -0.786%; that for `COc1ccc(NS(=O)(=O)c2ccc(O)c(C(=O)OCC(=O)NC3CCCCC3)c2)cc1` was 0.885%.
The value for `COc1ccc(C2/C(=C(/O)c3ccccc3)C(=O)C(=O)N2C)c(OC)c1` (stereo not drawn) was 5.88%; that for `COc1cc(CNCCN(C)C)ccc1OCc1c(F)cccc1Cl` was -2.65%; that for `CCOC(=O)C1(Cc2cccc(OC)c2)CCN(C(C)COC)CC1` (stereo not drawn) was 12.7%.
For `COc1ccc(Cn2c(=S)[nH]c3cc(C(=O)NCCCN4CCOCC4)ccc3c2=O)cc1`, the max response was -1.29%.
As to `CCC(CC)NC(=O)/C=C/c1cccc([N+](=O)[O-])c1`, the max response is -4.49%.
The value for `CCc1ccc(N2CC(C(=O)N3CCCCCC3)CC2=O)cc1` (stereo not drawn) was 15.1%; that for `COc1cc(NC(=O)C2CCN(c3cnccn3)CC2)cc(OC)c1` was -1.38%.
For the compound `Cc1ccc2oc(=O)c3cnn(CC(=O)N4CCCCCC4)c3c2c1`, the max response was -10.3%.
The value for `CCCn1nnnc1NCc1ccc(OC)cc1` was -1.31%.
As to `CN(Cc1ccc(F)cc1Cl)S(=O)(=O)c1cccs1`, the max response was 15.3%.
The value for `COc1ccc(CNC(=O)C(Cc2ccccc2)n2cccc2)cc1` (stereo not drawn) was -3.21%.
Turning to `Cc1nn(-c2ccccc2)c(Cl)c1C(=O)Nc1ccccc1`, the max response is 24.4% (active).
For the compound `COc1cc(C(=O)OCc2ccc([N+](=O)[O-])cc2)cc(OC)c1OC`, the max response is -1.24%.
Take `O=C(/C=C/c1cccc(C(F)(F)F)c1)N1CCN(c2ccccn2)CC1`: the max response is 2.61%.
Turning to `O=C(NC(=S)Nc1ccc(Cl)c(C(=O)O)c1)c1cncc(Br)c1`, the max response was 1.31%.
Turning to `CCCn1nnc2sc3c(c2c1=O)CCC(C)C3` (stereo not drawn), the max response was 35.5% (active).
Next, `Cn1c(=O)c2c(nc(N/N=C/c3cccs3)n2Cc2ccc(Br)cc2)n(C)c1=O`: 10.1%; `COc1ccc(Cl)cc1NC(=O)CN(C)C(=O)CCCc1c[nH]c2ccccc12`: -3.1%; `O=C(CCc1ccccc1)NNc1ccc(F)cc1`: -0.637%.
Next, `O=C(O)CC(c1ccccc1F)N1Cc2ccccc2C1=O` (stereo not drawn): -3.84%; `COC(=O)CCC(=O)N1CCCC(CO)(Cc2ccccc2)C1` (stereo not drawn): 32.1% (active); `O=S(=O)(NC1CCCC1)c1ccc(-n2cnnn2)cc1`: -3.31%.
The value for `Cc1cc(C)c(OCC(=O)N(Cc2cccs2)C2CCS(=O)(=O)C2)c(C)c1` (stereo not drawn) was 8.48%; that for `COc1ccc(Cl)cc1NC(=O)Cn1nc(-c2ccc(C)cc2)n(C)c1=S` was 0.595%.
In the case of `Cc1ccc(NC(=S)NCc2ccccc2Cl)c(C)c1`, the max response was 10.7%.
The value for `O=C(c1ccc(N2CCOCC2)c([N+](=O)[O-])c1)N1CCN(S(=O)(=O)c2cccs2)CC1` was -2%.
Next, `Cc1cc(C(C)(C)C)oc1C(=O)N(CC(=O)NC1CCCC1)Cc1ccc(Cl)cc1`: 2.13%; `Cc1nn(CC(=O)Nc2ccc3c(c2)OCO3)c(C)c1[N+](=O)[O-]`: 0.353%.
Next, `COc1ccc(N(CC(=O)N2CCCCCC2)S(=O)(=O)c2ccccc2)cc1`: 4.89%.
In the case of `Cc1ccccc1N1CCN(C2CCCN(C(=O)c3ocnc3C)C2)CC1` (stereo not drawn), the max response is 1.48%.
In the case of `CS(=O)(=O)c1sc(C(=O)NC(=S)Nc2ccc(OC(F)(F)F)cc2)c2c1C=CCC2`, the max response was 1.1%.
For the compound `CC(=O)c1nn(-c2cccc(Br)c2)cc1C(=O)c1cccc2ccccc12`, the max response was 4.07%.
On to `O=C(CSc1nnc(-c2cccs2)n1-c1ccccc1)NCc1ccco1`, for which the max response was -2.76%.
The value for `CCC(C)(C)c1ccc(Oc2ccc(NC(=O)COC(=O)C3=COCCO3)cc2)cc1` was 5.65%.
The value for `Cc1nn(-c2ccccc2)c(Cl)c1/C=C/C(=O)c1ccc(O)cc1` was 17% (active); that for `Cc1ccc(S(=O)(=O)Cc2cc(-c3ccc(Cl)cc3)no2)cc1` was 0.779%.
